In PubChem BioAssay (EPA / NIEHS) one finds AC50 and outcome data, which are given here for three compounds.

The target in assay [1] is PGR (gene 5241) (UniProt P06401). Put plainly: TOX21_PR_BLA_Followup_Antagonist_ratio: Tox21 HEK293 Progesterone Receptor (PR) Antagonism Beta-lactamase Follow-Up Assay, Ratio (AID 2283934).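 Further: PR-UAS-bla HEK293T cells stimulated with 1 nM R5020 agonist for 16 hr.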 The method in brief:
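Cells are plated, rested 6 hr, then dosed with test compound in DMSO and challenged with 1 nM promegestone. After 16 hr incubation, substrate loading for 2 h at room temperature precedes fluorescence reading; viability is measured in the same wells.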

Assay [2] in a line: TOX21_PR_BLA_Followup_Agonist_viability: Viability Assessment in the Tox21 HEK293 Progesterone Receptor (PR) Agonism Beta-lactamase Follow-Up Assay (AID 2283935).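 Further: signal loss means lower viability so actives are cytotoxic.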 The method in brief: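 Cells were plated in medium with 2% charcoal-stripped FBS and rested 6 hr. Compounds in DMSO were then added for 16 hr at 37C, followed by the FRET substrate step and CellTiter-Glo luminescence after 30 min.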

A short description of assay [3]: TOX21_PR_BLA_Followup_Antagonist_viability: Viability Assessment in the Tox21 HEK293 Progesterone Receptor (PR) Antagonism Beta-lactamase Follow-Up Assay (AID 2283936).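 Further: cells exposed to compound with R5020 agonist for 16 h; hits lower the luminescence signal meaning cytotoxicity.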 The method in brief:
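PR-UAS-bla HEK293T cells in medium with 2% charcoal-stripped FBS were treated with compounds plus R5020 for 16 hr at 37C. After the beta-lactamase read, CellTiter-Glo was added to the same wells and luminescence read after 30 min at room temperature.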

In assay [4] the target is PGR (gene 5241) (UniProt P06401). Put plainly: TOX21_PR_LUC_Followup_Agonist: Tox21 HEK293 Progesterone Receptor (PR) Agonism Luciferase Follow-Up Assay (AID 2283937; active means hit-call score of the fitted dose curve at least 0.9, where 1 is the maximum; inactive means score below 0.9). The method in brief: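 Seed HEK293-PR-A-luc cells, wait 5 h, add compounds in DMSO, incubate 16 h at 37C, add ONE-Glo, read luminescence after 30 min. Activity is increase over DMSO controls; run with a viability counter-screen.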

The target is the same in assay [5]. Kind of assay: TOX21_PR_LUC_Followup_Antagonist: Tox21 HEK293 Progesterone Receptor (PR) Antagonism Luciferase Follow-Up Assay (AID 2283938).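 Further: curve fitted upward as signal gain over DMSO baseline despite antagonist label.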 Summed up:
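HEK293-PR-A-luc cells, 3,000/well, preincubated 5 h at 37C before compound addition in DMSO; 16 h compound exposure at 37C. ONE-Glo luciferase luminescence read after 30 min at room temperature, fitted relative to DMSO baseline.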

Assay [6] is described as follows: TOX21_PR_LUC_Followup_Antagonist_viability: Viability Assessment in the Tox21 HEK293 Progesterone Receptor (PR) Antagonism Luciferase Follow-Up Assay (AID 2283940). Summed up:
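HEK293-PR-A-luc, 3,000 cells/well; 5 h at 37C/0% CO2; compound pin transfer; 16 h incubation; CellTiter-Glo ATP luminescence, signal loss = cytotoxicity.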

Assay [7] can be described thus: TOX21_PR_LUC_Followup_Agonist_viability: Viability Assessment in the Tox21 HEK293 Progesterone Receptor (PR) Agonism Luciferase Follow-Up Assay (AID 2283941).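 Further: loss of signal means cytotoxicity so actives lower viability.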 Summed up:
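Multiplexed viability endpoint of the PR agonist luciferase follow-up: HEK293-PR-A-luc cells treated 16 h at 37C, with viability scored as decrease in CellTiter-Glo ATP signal.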

The target of assay [8] is Thyroid hormone receptor alpha (Rattus norvegicus) + Thyroid hormone receptor beta (Rattus norvegicus) (UniProt P18113+P63059). Kind of assay: TOX21_TR_LUC_GH3_Agonist_Followup: Tox21 GH3 Thyroid Hormone Receptor Agonism Luciferase Follow-Up Assay (AID 2283939). The method in brief:
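Agonist-mode confirmatory run: 15 concentrations (5 nM to 92 uM final) on GH3 rat pituitary cells, 24 h at 37C/5% CO2, T3 as positive control. Luminescence read with ONE-Glo after 30 min.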

For another assay, the target named is THRA (gene 7067) (UniProt P10827). Put plainly: TOX21_TRA_COA_Agonist_Followup_ratio: Tox21 Thyroid Hormone Receptor alpha Agonism through Coactivator Recruitment Follow-Up Assay, Ratio (AID 2283948; active means hit-call score of the fitted dose curve at least 0.9, where 1 is the maximum; inactive means score below 0.9). The method in brief: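 Cell-free TR-FRET: GST-tagged TRα LBD (2.5 nM) with 0.10% BSA and compound, then fluorescein-SRC-2 peptide (200 nM) and Tb-anti-GST antibody (2 nM). Readout 520:495 nm ratio (ex 340 nm), normalized to DMSO (0%) and T3 (100%).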

In a further assay the target is THRB (gene 7068) (UniProt P10828). Kind of assay: TOX21_TRB_COA_Agonist_Followup_ratio: Tox21 Thyroid Hormone Receptor beta Agonism through Coactivator Recruitment Follow-Up Assay, Ratio (AID 2283963; active means hit-call score of the fitted dose curve at least 0.9, where 1 is the maximum; inactive means score below 0.9). The method in brief:
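Agonism is measured as coactivator recruitment in a purified-protein TR-FRET format, using GST-TRβ LBD at 5.0 nM, fluorescein-SRC-2 peptide at 200 nM and Tb-labeled anti-GST antibody at 2 nM. Values are 520:495 nm ratios relative to DMSO (0%) and T3 (100%).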

Assay [9] addresses Retinoic acid receptor RXR-alpha (Homo sapiens) (UniProt P19793). Kind of assay: TOX21_TR_RXR_BLA_Agonist_Followup_ratio: Tox21 Thyroid Hormone Receptor beta Retinoid X Receptor alpha (RXRa) Agonism Beta-lactamase (BLA) Follow-Up Assay, Ratio (AID 2283968). The method in brief: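 Cells were first allowed to attach for 5 h, after which compounds in DMSO were pinned at 11 concentrations and incubated 16 h at 37C. LiveBLAzer CCF4-AM substrate was then added for 2 h at room temperature before reading 460 and 530 nm fluorescence.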

A short description of assay [10]: TOX21_TR_RXR_BLA_Agonist_Followup_viability: Viability Assessment in the Tox21 Thyroid Hormone Receptor beta Retinoid X Receptor alpha (RXRa) Agonism Beta-lactamase (BLA) Follow-Up Assay (AID 2283970). Summed up: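 Viability counter-screen run alongside the RXRa bla follow-up: HEK293T reporter cells were treated for 16h at 37C in stripped-serum medium, then ATP was quantified by luciferase-coupled CellTiter-Glo. Decreased signal relative to DMSO marked cytotoxicity.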

Records with an inconclusive call do not appear. The source made the active and inactive calls. How the source made its calls, unless noted: active means hit-call score of the fitted dose curve at least 0.9, where 1 is the maximum; inconclusive means response in the unintended direction; inactive means score below 0.9.

Sequence of PGR (gene 5241) (P06401 whole entry, looked up): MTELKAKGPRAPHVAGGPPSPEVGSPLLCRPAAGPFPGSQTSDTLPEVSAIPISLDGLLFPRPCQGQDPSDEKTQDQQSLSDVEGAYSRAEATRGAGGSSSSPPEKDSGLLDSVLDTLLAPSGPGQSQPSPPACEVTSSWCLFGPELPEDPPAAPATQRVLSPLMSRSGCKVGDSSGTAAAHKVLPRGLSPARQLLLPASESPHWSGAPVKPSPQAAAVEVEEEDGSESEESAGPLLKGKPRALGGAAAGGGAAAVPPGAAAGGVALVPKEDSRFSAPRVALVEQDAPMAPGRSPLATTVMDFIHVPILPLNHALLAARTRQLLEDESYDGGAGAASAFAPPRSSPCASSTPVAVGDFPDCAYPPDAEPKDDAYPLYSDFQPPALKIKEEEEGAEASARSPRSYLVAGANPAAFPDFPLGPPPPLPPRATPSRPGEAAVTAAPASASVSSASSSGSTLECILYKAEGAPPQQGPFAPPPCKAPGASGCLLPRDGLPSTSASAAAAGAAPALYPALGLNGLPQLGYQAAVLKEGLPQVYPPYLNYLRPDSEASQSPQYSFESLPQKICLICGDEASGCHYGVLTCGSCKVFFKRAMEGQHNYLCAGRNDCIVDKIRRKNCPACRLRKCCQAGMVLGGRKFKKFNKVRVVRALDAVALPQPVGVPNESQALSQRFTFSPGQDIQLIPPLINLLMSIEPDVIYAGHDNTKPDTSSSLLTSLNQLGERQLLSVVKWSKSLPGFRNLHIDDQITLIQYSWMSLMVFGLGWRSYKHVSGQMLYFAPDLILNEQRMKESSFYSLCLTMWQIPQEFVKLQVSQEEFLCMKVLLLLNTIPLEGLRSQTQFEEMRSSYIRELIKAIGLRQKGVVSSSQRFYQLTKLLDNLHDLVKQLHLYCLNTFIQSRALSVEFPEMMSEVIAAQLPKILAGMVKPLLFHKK
Sequence of THRB (gene 7068) (P10828 whole entry, looked up, the tested form may be a part): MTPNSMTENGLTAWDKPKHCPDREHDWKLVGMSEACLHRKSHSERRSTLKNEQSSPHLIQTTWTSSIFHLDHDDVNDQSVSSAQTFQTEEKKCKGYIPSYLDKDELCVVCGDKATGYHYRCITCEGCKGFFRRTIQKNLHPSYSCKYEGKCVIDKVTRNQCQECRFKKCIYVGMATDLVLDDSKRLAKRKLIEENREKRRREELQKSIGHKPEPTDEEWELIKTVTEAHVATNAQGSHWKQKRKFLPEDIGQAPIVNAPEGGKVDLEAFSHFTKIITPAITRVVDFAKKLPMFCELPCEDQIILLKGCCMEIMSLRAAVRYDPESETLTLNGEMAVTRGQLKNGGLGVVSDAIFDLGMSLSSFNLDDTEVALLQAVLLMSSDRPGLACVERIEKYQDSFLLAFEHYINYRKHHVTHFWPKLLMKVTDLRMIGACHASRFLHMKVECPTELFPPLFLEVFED
Sequence of Thyroid hormone receptor alpha (Rattus norvegicus) + Thyroid hormone receptor beta (Rattus norvegicus) (P63059 whole entry, looked up): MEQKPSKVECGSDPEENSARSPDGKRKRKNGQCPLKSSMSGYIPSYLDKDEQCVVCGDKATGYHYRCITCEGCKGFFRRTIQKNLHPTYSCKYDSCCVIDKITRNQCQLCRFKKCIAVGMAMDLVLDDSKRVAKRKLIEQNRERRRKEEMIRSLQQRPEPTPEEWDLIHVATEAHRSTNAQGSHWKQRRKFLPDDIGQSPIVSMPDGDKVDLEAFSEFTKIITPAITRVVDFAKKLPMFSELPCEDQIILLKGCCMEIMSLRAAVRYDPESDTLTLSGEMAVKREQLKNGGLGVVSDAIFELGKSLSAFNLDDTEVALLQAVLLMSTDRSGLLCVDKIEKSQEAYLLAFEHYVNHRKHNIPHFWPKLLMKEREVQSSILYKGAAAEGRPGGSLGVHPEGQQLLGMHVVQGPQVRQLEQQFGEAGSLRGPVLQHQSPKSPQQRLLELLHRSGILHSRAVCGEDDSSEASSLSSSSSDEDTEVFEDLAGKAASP
Sequence of Thyroid hormone receptor alpha (Rattus norvegicus) + Thyroid hormone receptor beta (Rattus norvegicus) (P18113 whole entry, looked up): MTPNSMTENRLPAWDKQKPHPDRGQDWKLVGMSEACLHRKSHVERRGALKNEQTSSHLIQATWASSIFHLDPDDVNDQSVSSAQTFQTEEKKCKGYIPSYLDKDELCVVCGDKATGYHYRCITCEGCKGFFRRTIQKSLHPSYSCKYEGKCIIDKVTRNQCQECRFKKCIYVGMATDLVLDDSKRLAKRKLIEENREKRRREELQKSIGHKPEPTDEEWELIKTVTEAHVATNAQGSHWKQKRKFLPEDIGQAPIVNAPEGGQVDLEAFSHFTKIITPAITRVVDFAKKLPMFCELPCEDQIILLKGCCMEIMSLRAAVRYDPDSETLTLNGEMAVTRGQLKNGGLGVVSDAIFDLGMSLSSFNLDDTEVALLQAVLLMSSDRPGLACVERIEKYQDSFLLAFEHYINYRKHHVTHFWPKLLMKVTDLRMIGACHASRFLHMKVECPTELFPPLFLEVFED
Sequence of Retinoic acid receptor RXR-alpha (Homo sapiens) (P19793 whole entry, looked up): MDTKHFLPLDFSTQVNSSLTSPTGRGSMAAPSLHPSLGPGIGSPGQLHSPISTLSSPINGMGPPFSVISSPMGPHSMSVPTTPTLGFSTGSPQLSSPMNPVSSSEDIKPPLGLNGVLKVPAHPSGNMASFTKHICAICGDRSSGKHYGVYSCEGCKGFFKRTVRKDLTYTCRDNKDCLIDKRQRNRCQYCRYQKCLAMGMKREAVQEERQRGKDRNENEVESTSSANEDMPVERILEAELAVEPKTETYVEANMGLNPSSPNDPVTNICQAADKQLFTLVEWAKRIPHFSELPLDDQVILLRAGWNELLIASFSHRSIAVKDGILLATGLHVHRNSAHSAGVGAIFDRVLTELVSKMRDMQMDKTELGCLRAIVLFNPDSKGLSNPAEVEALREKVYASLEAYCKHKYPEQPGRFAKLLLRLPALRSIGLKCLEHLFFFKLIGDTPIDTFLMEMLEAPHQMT
Sequence of THRA (gene 7067) (P10827 whole entry, looked up, the tested form may be a part): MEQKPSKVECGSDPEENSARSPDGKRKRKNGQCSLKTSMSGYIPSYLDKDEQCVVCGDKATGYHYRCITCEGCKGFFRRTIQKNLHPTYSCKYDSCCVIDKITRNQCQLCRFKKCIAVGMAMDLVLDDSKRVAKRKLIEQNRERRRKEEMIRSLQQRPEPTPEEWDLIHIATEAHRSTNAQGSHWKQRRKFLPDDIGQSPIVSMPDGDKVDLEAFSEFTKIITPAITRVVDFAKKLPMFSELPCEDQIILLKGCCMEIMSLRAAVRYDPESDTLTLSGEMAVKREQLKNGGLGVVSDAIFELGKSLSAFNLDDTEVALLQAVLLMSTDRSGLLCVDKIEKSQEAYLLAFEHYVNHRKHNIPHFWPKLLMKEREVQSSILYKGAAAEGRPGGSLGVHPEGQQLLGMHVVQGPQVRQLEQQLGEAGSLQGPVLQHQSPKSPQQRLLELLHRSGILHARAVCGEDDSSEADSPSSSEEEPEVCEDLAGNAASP

Broadly, the AC50 is the midpoint of the concentration-response curve, whichever way the signal moves. With `CCCOc1ccc2c(c1)CC[C@@H]1[C@@H]2CC[C@]2(C)C(OC)CC[C@@H]12` (stereo not given in full), the concentration at half-maximal activity (AC50) in the assay with PGR (gene 5241) [1] is 12.8 µM (active). For the same compound, the compound was called inactive (in assay [2]; in assay [3]; with PGR (gene 5241) [4]; in the assay with PGR (gene 5241) [5]).
As to `C[C@@H]1C[C@H]2[C@@H]3C[C@H](F)C4=CC(=O)C=C[C@]4(C)[C@@]3(F)[C@@H](O)C[C@]2(C)[C@@]1(O)C(=O)CO`, the outcome (in the assay with PGR (gene 5241) [1]; in assay [2]; in assay [3]; in assay [6]; in assay [7]) was inactive.
For the compound `C=C(NC(=O)C(=C)NC(=O)c1csc(C2=NC3c4csc(n4)C4NC(=O)c5csc(n5)C(C(C)(O)C(C)O)NC(=O)C5CSC(=N5)/C(=C/C)NC(=O)C(C(C)O)NC(=O)c5csc(n5)C3(CC2)NC(=O)C(C)NC(=O)C(=C)NC(=O)C(C)NC(=O)C(C(C)CC)NC2C=Cc3c(C(C)O)cc(nc3C2O)C(=O)OC4C)n1)C(N)=O` (stereo not given), in assay [8], the concentration at half-maximal activity (AC50) is 2.47 µM (active). In addition, the result (with THRA (gene 7067); in the assay with THRB (gene 7068); in [9]; in assay [10]) was inactive.
